# The list is not random: actives were taken first. Their share in the collection is about 0.9%.
# A1 inhib – inducers of caspase activity in MEF A1-2A-BIM cells, primary screen, A1 inhibitor project, cell-based, CaspaseGlo luminescence | caspase-Glo luminescence, 3 h; percent of clofoctol signal, DMSO as zero | caspase activation, % (no concentration beside the values) | 21,000 compounds, 0.51% hits;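 active = most replicate scores above 10, or exactly half above 10 with mean activity above 10; inconclusive = mean activity below 10 while half the replicates exceed 10; inactive = most replicate scores below 10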;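 note: effector caspase 3 and 7 activity cleaving a DEVD luciferin substrate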
# BJeLR viability – BJeLR cell viability loss, primary screen, luminescence, CellTiterGlo ATP; BJeLR fibroblasts viability, 48 h; HRASV12, hTERT and SV40 LT/ST transformed; viability loss activity score, % (concentration not given with the values); 30,000 compounds, 0.64% hits; in the data active = viability loss activity score above about 50%; inconclusive = no clear call, values can overlap the other calls; inactive = below about 35%;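 note: higher score means fewer live cells and less ATP luminescence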
# The depositor's hits bear a star; u = inconclusive; x = no result given; ! = a repeat was not active.
SMILES,A1 inhib,BJeLR viability
Cc1ccc(-n2nc(C(=O)NCCc3ccc(Cl)cc3)c3c4ccccc4n(C)c3c2=O)cc1,x,3.2
CCOc1ccc(C(=O)NCC(=O)n2nc(C)cc2C)cc1,-3.6,0.9
CCCCN(CC)S(=O)(=O)c1ccc(C(=O)Nc2ccccc2-c2nc3ccccc3[nH]2)cc1,x,-2.8
CCOc1ccc(-n2c(=O)c3sccc3n(CC(=O)Nc3cccc(C(F)(F)F)c3)c2=O)cc1,x,-12.3
O=C(O)c1[nH]c2ccccc2c1CNC1CCCC1,x,-7.0
Cc1cc2cc(CNC(=O)CCC3CCCCC3)ccc2n1C,x,2.7
CCC(C)NC(=O)Cn1c(=O)n(Cc2ccccc2Cl)c(=O)c2cc(OC)c(OC)cc21 (stereo unspecified),x,0.6
CC1=NNC(=O)/C1=C\c1cn(-c2ccccc2)nc1-c1ccc(F)cc1,95.8*,88.4*
COc1cc(/C=C2\NC(=S)N(C)C2=O)ccc1OCc1ccccc1Cl,x,-5.2
CCn1c2c(c3cc(C4CCCCC4)ccc31)CCC/C2=N\O,15.3*,-5.9
O=C1C=CC(=O)c2c(O)c(Cl)c(Cl)c(O)c21,-5.2,53.7*
CC(=O)NC1(C(=O)NC2CCCC2)CCCCC1,x,1.6
CCC(=O)N1CCc2cc(S(=O)(=O)NC(CC(C)C)C(=O)Nc3cc(C)ccc3C)ccc21 (stereo unspecified),x,5.5
CCCc1ccc(-c2c(C)sc(N)c2C#N)cc1,11.8*,1.5
COc1ccc(C(c2ccc3cccnc3c2O)N2CCOCC2)cc1 (stereo unspecified),42.8*,30.0
C=C1C(=O)O[C@@H]2C3O[C@]3(C)CC/C=C(/C)CC[C@@H]12 (stereo partly specified),-0.7,7.4
Cc1ccc(SCc2cc(=O)[nH]c(Nc3nc(C)c4ccccc4n3)n2)cc1,1.1,-1.4
COc1cc([C@@H]2c3cc4c(cc3C(OC3O[C@@H]5COC(C)O[C@H]5[C@H](O)[C@H]3O)C3COC(=O)[C@@H]32)OCO4)cc(OC)c1O (stereo partly specified),0.8,7.9
OC(CN1CCN(c2cccc(Cl)c2)CC1)Cn1c2ccccc2c2ccccc21 (stereo unspecified),-0.4,-9.7
C=C1C(=O)O[C@H]2[C@H]1[C@@H](OC(=O)C(C)(O)CCl)C(OC(C)=O)/C(C(=O)OC)=C\CC[C@@]1(C)O[C@H]21 (stereo partly specified),2.9,50.2*
CCOc1ccc(-c2c(C#N)c(N)nc(SCC(=O)c3ccc(Cl)cc3)c2C#N)cc1,16.4*,4.2
CCOc1ccc(C(=O)Nc2cc(C)ccn2)cc1,-6.7,89.8*
COC(=O)C1=C(C(=O)c2ccccc2)C(c2ccc(C(=O)OC)cc2)n2nnnc2N1 (stereo unspecified),x,-3.0
CCCOc1cccc(C(=O)Nc2ccc(C(=O)OC)cc2)c1,-1.1,2.7
CNC(=O)Cn1cc2c(n1)-c1c(oc(C(=O)N3CCCC3)c1C)CC2,-0.3,-2.4
SMILES,A1 inhib,BJeLR viability
CC(=O)OC(C(=O)Nc1cccc(C)n1)c1ccccc1 (stereo unspecified),x,11.4
C=CCn1c(=S)sc2c(Sc3nnc(-c4ccco4)o3)ncnc21,u,63.1*
CC(=O)OC[C@]12[C@H](OC(C)=O)[C@H](OC(C)=O)[C@@H]3[C@@H](OC(C)=O)[C@@]14O[C@@]3(C)COC(=O)c1ncccc1CC[C@H](C)C(=O)O[C@@H]([C@H](O)[C@@H]2OC(=O)c1ccccc1)[C@]4(C)O,2.4,50.7*
CC(C)=CCNc1ncnc2nc[nH]c12,-0.2,-3.7
O=C(CCn1c(=S)oc2ccccc21)N1CCn2c(nc3ccccc32)C1,x,1.1
C=C(C)C(=O)O[C@H]1[C@H]2C(=C)C(=O)O[C@@H]2C[C@@H](C)[C@@H]2O[C@@H]2C(=O)[C@](C)(O)[C@@H]1OC(=O)C(=C)C,0.0,79.7*
CCc1nnc(NC(=O)Nc2ccccc2C(F)(F)F)s1,x,-1.8
O=C1C[C@H](c2ccccc2)Oc2c(Cc3ccccc3O)c(O)cc(O)c21,-0.7,9.6
COc1cc(OC)c(NC2c3ncccc3C(=O)N2Cc2cccs2)cc1Cl (stereo unspecified),x,0.6
C=C(CO)C(=O)O[C@H]1C[C@@]23O[C@@H]2CC/C(=C/[C@H]2OC(=O)C(=C)[C@H]12)CO[C@@H]3O,0.1,-2.0
O=C(NCc1cccnc1)/C(=C\c1ccc(Br)cc1)S(=O)(=O)c1ccccc1,1.0,6.8
COc1cc(SC)ccc1C(=O)Nc1ccccc1C(N)=O,0.2,3.6
CSc1ccccc1NC(=O)CSc1nc2ccc(C)cc2[nH]1,0.5,-2.2
COc1cccc2sc(=NC(=O)Cc3cccc4ccccc34)n(C)c12,10.1*,5.2
C=CCc1ccc(O[C@@H]2O[C@H](CO[C@@H]3O[C@@H](C)[C@H](O)[C@@H](O)[C@H]3O)[C@@H](O)[C@H](O)[C@H]2O)c(O)c1,0.9,0.9
O=C1CC(=O)N(c2ccccc2)N1c1ccccc1,1.0,0.6
O=C1C=CC(=O)N1c1ccccc1,-4.7,126.9*
CCC(C)CC(C)/C=C\C1OC2=C(C(=O)OC2(C)O)C(O)C1O (stereo unspecified),7.7,104.0*
O=C1C(Nc2ccccc2)=CC(=O)c2ncccc21,-0.8,69.1*
COc1cc(NC(=O)COc2cc(C)c(Cl)c(C)c2)ccc1NC(=O)c1cc2ccccc2o1,16.5*,7.0
C=C1C(=O)O[C@H]2[C@H]1[C@@H](OC(=O)/C(C)=C\C)C(OC(C)=O)/C(C(=O)OC)=C\CC[C@@]1(C)O[C@H]21 (stereo partly specified),2.8,68.1*
C=C1C(=O)O[C@H]2[C@H]1C[C@H](OC(=O)/C(C)=C\C)/C(C)=C\CC[C@@]1(C)O[C@@H]21,-1.6,21.0
CC(C)(C)C1CCC2(CC1)C(C#N)C2(C#N)C(=O)c1ccccc1 (stereo unspecified),0.1,6.7
Oc1cc(C2CCCCC2)cc(C2CCCCC2)c1,46.0*,3.5
CC(C)C(NC(=O)c1ccc(C23CC4CC(CC(C4)C2)C3)cc1)C(=O)N(C)Cc1ccco1 (stereo unspecified),x,-0.6
SMILES,A1 inhib,BJeLR viability
CC1CC(=O)[C@]2(C)CC[C@]3(C)C(C(=O)C(O)C4[C@@]5(C)CC[C@H](O)C(C)(C(=O)O)C5CC[C@]43C)C2C1C (stereo partly specified),3.0,105.7*
COc1ccc(NC(=O)C2CCCN(S(=O)(=O)c3ccc(Br)s3)C2)cc1Cl (stereo unspecified),x,2.4
CC(CNC(=O)c1csc2c1CCCC2)c1ccccc1 (stereo unspecified),x,-15.4
CCCc1ccc(O)c(N)c1,0.7,-6.6
COc1cc(OC)cc(-c2nc(N)c3c(C)c(-c4ccc(OC)c(OC)c4)sc3n2)c1,10.1*,0.9
OC[C@H]1O[C@@H](n2cnc3c(NCc4ccco4)ncnc32)[C@H](O)[C@@H]1O,0.2,6.4
COc1cccc(-n2c(=O)c3sccc3n(Cc3ccc(C(C)(C)C)cc3)c2=O)c1,x,-2.6
CCc1cc(C(c2ccc(Cl)cc2)N2CCN(CCO)CC2)c(NC(=O)c2ccccc2)s1 (stereo unspecified),-0.2,10.2
C=CCNC1=C2C[C@@H](C)C[C@H](OC)[C@H](O)[C@@H](C)/C=C(\C)[C@H](OC(N)=O)[C@@H](OC)C=C/C=C(/C)C(=O)NC(=CC1=O)C2=O,0.0,69.2*
O=C(Nc1ccc(-c2nc3ccccc3[nH]2)cc1)c1ccc(-c2ccccc2)cc1,-0.9,2.0
O=C(Sc1ccccn1)N1c2ccccc2Sc2ccccc21,0.2,3.6
Cc1nc(Oc2ccc3c(C)cc(=O)oc3c2)c2c3c(sc2n1)CCC3,-0.6,2.9
c1ccc2c(c1)NC(c1ccc3c(c1)OCO3)S2 (stereo unspecified),-6.8,72.0*
CCC(CC)NC(=O)c1ccc2c(c1)OCO2,-0.1,-1.2
OC(CN1CCNCC1)Cn1c2ccc(Br)cc2c2cc(Br)ccc21 (stereo unspecified),16.0*!,8.4
Cc1csc(NC2c3ccccc3C(=O)N2Cc2ccccc2)n1 (stereo unspecified),x,1.4
O=C1NCC(O)=C1C=Nc1ccc(C2CCCCC2)cc1,x,4.3
CS(=O)c1sc(C(=O)OCc2ccccc2)c2c1C(=O)CC(C)(C)C2 (stereo unspecified),4.1,116.4*

# Source: PubChem BioAssay
